Results taken from PubChem BioAssay AID1240 (Sanford-Burnham Center for Chemical Genomics, 2008).
The campaign covered roughly 50,000 compounds. About 800 (1.6%) showed an effect of 50% or more. Only a selection was taken, and strong results are over-represented in it overall.

These molecules were tested against Bcl-2-like protein 10 (Homo sapiens) (UniProt Q9HD36) (assay: TR3 peptide-Bcl-B binding displacers, biochemical primary FP assay, phenotype converters (AID 1240;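 further: 0% = Bcl-B with tracer peptide and DMSO and 100% = tracer peptide lacking Bcl-B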)). Conditions: GST-Bcl-B / FITC-TR3 peptide fluorescence polarization; stronger effect = higher value; compound at 3.75 mg/L.
Chain of Bcl-2-like protein 10 (Homo sapiens) (Q9HD36 whole entry, looked up): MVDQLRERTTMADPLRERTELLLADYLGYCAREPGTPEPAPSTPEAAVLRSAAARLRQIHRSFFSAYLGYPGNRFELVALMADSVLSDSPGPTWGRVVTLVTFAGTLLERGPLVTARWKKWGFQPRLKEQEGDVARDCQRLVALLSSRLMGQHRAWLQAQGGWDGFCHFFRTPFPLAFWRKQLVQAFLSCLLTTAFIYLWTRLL
`C=CCN1C(=O)/C(=C\c2ccc(-c3ccccc3Cl)o2)SC1=S` showed a displacement of 149%.
In the case of `COc1cc(C=C2C(=O)c3ccccc3C2=O)ccc1OCc1ccc(I)cc1`, the displacement was -11.5%.
For `O=C(CCCN1C(=O)/C(=C/c2ccccc2)SC1=S)Nc1ccccc1C(=O)O`, the displacement was 2%.
For `O=C1c2ccccc2C(=O)c2c1c(Cl)c(Cl)c(Cl)c2N1CCCC1`, the displacement was 8%.
Molecule `CC1=C(C(=O)OC(C)C)C(c2ccccc2Cl)C2=C(CCCC2=O)N1` (stereo not given) has a displacement of 0%.
With `COc1ccc(CNC(=O)Cc2ccc(Br)cc2)cc1` the displacement was 0%.
In the case of `Cc1ccccc1C(=O)Nc1cccc(NC(=O)c2ccc(-c3ccc(Br)cc3)o2)c1`, the displacement was 21.4%.
Molecule `CN1C(=O)/C(=C\c2ccc(-c3ccc(F)c(Cl)c3)o2)SC1=S` has a displacement of 3.9%.
With `COc1ccc(C)cc1NC(=O)CN(Cc1ccccc1)S(=O)(=O)c1ccc(OC)c(OC)c1` the displacement was -46.5%.
With `O=C(Nc1ccccc1I)C1CC(=O)N(c2ccc(Br)cc2)C1` (stereo not given) the displacement was -26%.
Work on `Cn1c(=O)cc2c3c(c(N)ccc31)C(=O)c1ccccc1-2` yielded a displacement of 139%.
Molecule `COc1ccc(C(=O)O/N=C(\N)c2ccccc2)cc1` has a displacement of -9.3%.
In the case of `COc1cc(C=C2C(=O)N(C)C(=O)N(C)C2=O)ccc1OCCOc1ccc([N+](=O)[O-])cc1`, the displacement was 26.1%.
For `O=c1c2ccccc2nc(/C=C/c2cccc([N+](=O)[O-])c2)n1-c1cccc2ccccc12`, the displacement was 5%.
Work on `C/C(=N\N1CCN(c2ccccc2)CC1)c1ccc(F)cc1` yielded a displacement of -8.7%.
Molecule `CC(NC(=O)c1ccccc1)C12CC3CC(CC(C3)C1)C2` (stereo not given) has a displacement of 39.3%.
In the case of `CCN(CC)c1ccc(/C=C2N=C(/C=C/c3ccccc3)OC/2=O)cc1`, the displacement was -28%.
Molecule `CCCCOc1cc2oc(=O)c(CC)c(C)c2cc1CC` has a displacement of 0.2%.
With `N#C/C(=N\Nc1ccccc1)c1nc(-c2ccc(F)cc2)cs1` the displacement was 127%.
`COc1ccc(/C=C2\SC(=O)N(CCC(=O)Nc3ccccc3C)C2=O)cc1OC` was tested, and the displacement was 79.4%.
Work on `CCC1=NN2C(=N)/C(=C/c3ccc(-c4ccc(F)c(Cl)c4)o3)C(=O)N=C2S1` yielded a displacement of -0.2%.
`O=C(Nc1cccnc1)c1ccc(-c2ccccc2[N+](=O)[O-])o1` gave a displacement of 48.4%.
`COc1cccc(N2C(=O)NC(=O)/C(=C/C=C/c3ccco3)C2=O)c1` was tested, and the displacement was -47.4%.
With `N/C(=N/S(=O)(=O)c1ccc(Br)cc1)c1ccccc1` the displacement was 8.5%.
`O=C(Nc1ccc(Cc2ccncc2)cc1)c1ccc(-c2ccc(Br)cc2)o1` was tested, and the displacement was 109%.
In the case of `C=CCOc1ccc(/C=C2/C(=O)NN(c3ccc(C)c(Cl)c3)C2=O)cc1OC`, the displacement was 15.5%.
Molecule `Cc1ccc2nc(-c3ccc(OC(=O)c4ccccc4F)cc3)sc2c1` has a displacement of 76.4%.
Work on `Cc1cc(/C=C2\C(=O)NC(=S)N(c3ccc(Cl)cc3)C2=O)c(C)n1C` yielded a displacement of 29.5%.
With `O=C(/C=C/c1ccc(-c2cccc([N+](=O)[O-])c2)o1)c1ccco1` the displacement was 79.3%.
`Cc1ccccc1C(=O)N1CCN(c2nc3ccc([N+](=O)[O-])cc3s2)CC1` gave a displacement of 161%.
Work on `CSc1ccccc1NC(=O)CSc1nc2ccccc2o1` yielded a displacement of 18.9%.
`N#C/C(=C\c1ccc(-c2ccccc2[N+](=O)[O-])o1)C(=O)Nc1cccc(Br)c1` was tested, and the displacement was -6.3%.
With `COc1cc(C=C2C(=O)NC(=O)NC2=O)ccc1OCCO` the displacement was -2.4%.
For `CCOC(=O)C1=C(O)/C(=C/c2ccc(Cl)cc2)SC1=Nc1ccc([N+](=O)[O-])cc1`, the displacement was -7.6%.
Molecule `Cc1cc(/C=C2\SC(=S)NC2=O)c(C)n1-c1cccc([N+](=O)[O-])c1` has a displacement of 7.1%.
For `O=C(/C=C/c1ccc(-c2cccc([N+](=O)[O-])c2)o1)c1ccc(F)cc1`, the displacement was 3.4%.
`COc1cccc2c1NC(c1ccc(Cl)cc1)C1CC=CC21` (stereo not given) gave a displacement of 9.1%.
With `CCn1nnnc1-c1ccc(OC)c(S(=O)(=O)Nc2ccc(Cl)cc2)c1` the displacement was 9.3%.
Molecule `COc1cccc(/C=N/NC(=O)c2cccc(N3CCCC3=O)c2)c1` has a displacement of -3.5%.
Work on `O=C1c2ccccc2C(=O)c2c(NC3CCCCC3)cccc21` yielded a displacement of -2.9%.
For `Cc1ccc(-c2[nH]n3c(=O)c4c(nc3c2C)CCCC4)cc1`, the displacement was -2.2%.
With `COc1ccc(C2CC(=O)C3=C(C2)Nc2ccccc2NC3c2cccc(OC)c2OC)cc1OC` (stereo not given) the displacement was -3.7%.
For `COC(=O)c1cc(-c2ccc(C)cc2)nc2ccccc12`, the displacement was 2.1%.
`COC(C(=O)N1CCCCCC1)(c1ccccc1)c1ccccc1` was tested, and the displacement was 16.8%.
`O=c1oc2cc([N+](=O)[O-])ccc2nc1/C=C(\O)c1cccc(Br)c1` gave a displacement of 3%.
`NC1=NC(=O)/C(=C\c2ccc(-c3ccc([N+](=O)[O-])cc3)o2)S1` was tested, and the displacement was 3.2%.
`Cc1c(NC(=O)/C=C/c2cccc([N+](=O)[O-])c2)cccc1-c1nc2ncccc2o1` showed a displacement of 74.8%.
`CC(=O)Nc1nonc1-c1nc2ccccc2n1Cc1ccc(C(C)(C)C)cc1` was tested, and the displacement was 52.2%.
Work on `O=C(O)CCN1C(=O)/C(=C/c2cn(-c3ccccc3)nc2-c2cccs2)SC1=S` yielded a displacement of -14.1%.
For `CCOc1ccc(/C=C2\C(=O)C(C(=O)OC)=C(C)N2c2ccc(F)cc2)cc1`, the displacement was -6.6%.
Molecule `COc1ccc(NC(=O)CSc2nc3ccc(N4C(=O)c5ccccc5C4=O)cc3s2)cc1` has a displacement of 1.7%.
In the case of `O=[N+]([O-])c1ccc(/C=N/c2nc3c(s2)CCCC3)cc1`, the displacement was 6.6%.
`Cc1cc(/C=C2/C(=O)NC(=O)N(c3ccccc3)C2=O)c(C)n1-c1ccccc1` showed a displacement of 30.8%.
With `O=C1CC(c2ccccc2)CC(O)=C1C=NCc1ccc2c(c1)OCO2` (stereo not given) the displacement was -2.5%.
`CCN(CC)c1ccc(/C=C2/SC(NC(C)=O)=NC2=O)cc1` showed a displacement of 61.1%.
`COC(=O)c1ccccc1NC(=O)c1cc(-c2ccc(OC)cc2OC)nc2ccccc12` gave a displacement of -3%.
In the case of `CC1=NN(C(=O)c2cccnc2)C(O)(c2ccccc2)C1` (stereo not given), the displacement was -6.3%.
`Cc1ccc2c(c1)C1C=CCC1C(C(=O)O)N2` (stereo not given) showed a displacement of 142%.
Work on `COc1ccc(C(=O)/C=C/c2ccc(/C=C/C(=O)c3ccc(OC)cc3)cc2)cc1` yielded a displacement of 19.1%.
In the case of `CCOC(=O)COc1ccc(/C=C2\C(=O)NC(=O)N(c3ccc(OC)cc3)C2=O)cc1OC`, the displacement was 0.6%.
Molecule `C=CCN1C(=O)/C(=C\c2ccco2)C(C(=O)OC)=C1C` has a displacement of 65.4%.
`CC(=O)Nc1nonc1-c1nc2ccccc2n1Cc1ccc([N+](=O)[O-])cc1` was tested, and the displacement was 8.1%.
For `Fc1ccc(Nc2nc(-c3ccncc3)nc3ccccc23)cc1F`, the displacement was 47.8%.
In the case of `O=C1C(=Cc2ccc(OCc3ccc(F)cc3)c(Br)c2)C(=O)c2ccccc21`, the displacement was 19.1%.
`CC1CCCN(Cc2c(O)ccc3cc(-c4nc5ccccc5[nH]4)c(=O)oc23)C1` (stereo not given) was tested, and the displacement was 106%.
Molecule `COc1ccc(/C=C2\SC(=S)N(CCCC(=O)Nc3c(C)n(C)n(-c4ccccc4)c3=O)C2=O)cc1` has a displacement of 120%.
Work on `O=c1nc(/C=C/c2cccc3ccccc23)cc(C(F)(F)F)[nH]1` yielded a displacement of 49.7%.
With `O=C(/C=C/c1ccccc1OC(=O)c1cccnc1)c1ccccc1` the displacement was -10.4%.
`CCCCCCCNc1ccc(NC(=O)c2ccccc2)c2c1C(=O)c1ccccc1C2=O` gave a displacement of 1.5%.
`Nc1nc(Nc2nc(N3CCCC3)cc(C(F)(F)F)n2)cc(C(F)(F)F)n1` was tested, and the displacement was 12%.
